Measured values from ChEMBL document CHEMBL3988442, “University of Dundee, Small-Polar-MMV Screening Library” (2021).

target: T1, Arginase-2, mitochondrial (Homo sapiens) (UniProt P78540); experiment: in vitro enzyme assay to detect the production of urea directly proportional to the activity of Arginase II; format: functional; design: scale not given: in the data most compounds retested in dose-response had high values; settings: 33.3 µM
T1 sequence (whole entry): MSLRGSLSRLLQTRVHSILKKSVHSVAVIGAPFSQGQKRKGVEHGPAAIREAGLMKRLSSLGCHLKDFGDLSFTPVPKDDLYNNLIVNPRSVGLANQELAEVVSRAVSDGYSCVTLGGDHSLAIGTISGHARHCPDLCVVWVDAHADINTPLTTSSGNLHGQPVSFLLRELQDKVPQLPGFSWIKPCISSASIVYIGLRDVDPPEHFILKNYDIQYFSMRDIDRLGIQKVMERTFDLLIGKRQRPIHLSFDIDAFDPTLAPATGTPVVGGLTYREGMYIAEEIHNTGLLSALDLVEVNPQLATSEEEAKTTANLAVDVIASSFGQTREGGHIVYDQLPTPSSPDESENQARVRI

SMILES | Percent Effect [%]
CCn1cnnc1CNC(=O)N1CCC(Cc2cccnc2)CC1 | 1.47
Cc1nc(CN2CCCC(NCc3c(C)nc4sccn34)C2)no1 (stereo not drawn) | 0.712
Cn1nc2c(cc1=O)CN(CCc1nc3ccccc3c(=O)[nH]1)CC2 | 2.27
COc1ccc(CNC(=O)NCc2c(C)cc(C)[nH]c2=O)cc1 | -5.04
CN(C)C(=O)NC1COC2(CCN(Cc3nccn3C)CC2)C1 (stereo not drawn) | 5.81
O=C(CN1CCC(C(=O)c2cc(F)ccc2F)CC1)NC1CCCC1 | 5.92
CCN1C[C@H]2CCN(C(=O)NC3CCCC3)CC[C@H]2S1(=O)=O | -5.81
CCC1=N[C@@]2(CC[C@@H]3CN(Cc4ccccc4F)C[C@@H]32)C(=O)N1CC | 12.5
CN1CCC(Oc2ccc(NC(=O)c3ccccc3Br)cc2)CC1 | -4.14
Cc1cc(C(=O)NCC2COCc3c(C)nnn3C2)no1 (stereo not drawn) | -9.65
Cc1cnc(CNC(=O)NCc2cccnc2N(C)C)s1 | 2.85
CCCNC(=O)N1CCN(Cc2cc(C)no2)CC1 | -2.16
COc1cccc2c1ccn2CCC(=O)N1CCCC(C(=O)O)C1 (stereo not drawn) | 2.37
Cc1csc(CNC(=O)NCC(O)c2cccc(Cl)c2)n1 (stereo not drawn) | -2.38
Cc1noc(Cl)c1CCC(=O)N1CCN(c2ncccn2)CC1 | 5.75
Cc1ccccc1-c1cncc(C2CCN(C)CC2)n1 | -1.62
Cc1ccc(CN2CCOC3(CCCN(C(=O)c4ccco4)C3)C2)s1 (stereo not drawn) | -19.3
CS(=O)(=O)NCc1nnc2n1CCN(CC1CC1)C2 | -2.23
Cc1ccc(=O)n(CC2(O)CCN(Cc3cnc(C)nc3)CC2)n1 | -3.48
CN(C)S(=O)(=O)N1CCCC1CC(=O)c1cccs1 (stereo not drawn) | 11.9

SMILES | Percent Effect [%]
COc1cc(CNC2CCc3nc(C(C)C)nn3C2)cc2c1OCO2 (stereo not drawn) | 3.24
CCOCC1CN(Cc2ccoc2)Cc2nn(CC3CC3)cc21 (stereo not drawn) | 0
O=C(c1cc(COc2ccc3c(c2)OCO3)[nH]n1)N1CCCC1 | 4.39
CCCS(=O)(=O)N1CCC(NC(=O)c2cc(C)c(CC)s2)CC1 | -2.08
CCOC(=O)C1CCN(C(=O)Cn2ccc3cc(Br)ccc32)CC1 | -0.88
CCOc1cc(C)ccc1NC(=O)N(C)Cc1cnn(C)c1 | 0.401
COc1ccc(C(=O)N2CCC(Nc3ccc(C)nn3)CC2)c(F)c1 | 2.8
CC(C)CCc1noc(CN2CCCN(C(=O)c3ccco3)CC2)n1 | -11.2
Cc1noc2nc(C3CCN(Cc4ccncc4)CC3)cc(C(F)F)c12 | -4.41
COCC1CN(Cc2ccc(C)o2)Cc2cn(C)nc21 (stereo not drawn) | -18.5
Cc1cnn(CCNCc2ccccc2Oc2cccnc2)c1 | -9.25
CN(CCCC#N)C1CCCN(Cc2noc(C3CC3)n2)C1 (stereo not drawn) | 5.74
Cc1cc(C)nc(CCNC(=O)[C@H]2CNC[C@@H](C(=O)N3CCCC3)C2)n1 | -5.59
CCOc1cc(C)nc(N2CCN(C(=O)CC)CC2)n1 | 0.924
Cn1ccc(C(=O)N2CCCC(Cc3cccc4ncccc34)C2)n1 (stereo not drawn) | -4.41
CCn1ccnc1CN1CCN(CCOc2ccccc2OC)CC1 | 4.21
O=S(=O)(N(Cc1ccccn1)C1CC1)N1CCCC1c1ccco1 (stereo not drawn) | -2.77
Cn1ncc2c(=O)[nH]c(CN3CCCC3Cc3ccccc3)nc21 (stereo not drawn) | -3.24
CC1CN(CC(=O)Nc2cccnc2)CCN1c1nccs1 (stereo not drawn) | 3.14

target: T2, Proteasome subunit beta (Trypanosoma cruzi) (UniProt O96673); experiment: Trypanosoma cruzi proteasome chymotrypsin-like activity (TcProtChymo) assay.; format: functional; design: scale not given: in the data most compounds retested in dose-response had high values; settings: 9.37 µM
T2 sequence (whole entry): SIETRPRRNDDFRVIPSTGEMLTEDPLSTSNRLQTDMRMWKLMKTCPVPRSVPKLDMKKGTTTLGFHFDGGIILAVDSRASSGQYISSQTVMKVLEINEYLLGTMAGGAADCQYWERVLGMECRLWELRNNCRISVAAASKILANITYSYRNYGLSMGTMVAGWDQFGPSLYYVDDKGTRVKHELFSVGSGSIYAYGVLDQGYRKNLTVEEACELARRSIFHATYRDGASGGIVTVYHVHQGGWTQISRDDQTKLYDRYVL

SMILES | Percent Effect [%]
CCn1cnnc1CNC(=O)N1CCC(Cc2cccnc2)CC1 | 0.0808
Cc1nc(CN2CCCC(NCc3c(C)nc4sccn34)C2)no1 (stereo not drawn) | 15.9
Cn1nc2c(cc1=O)CN(CCc1nc3ccccc3c(=O)[nH]1)CC2 | 17.9
COc1ccc(CNC(=O)NCc2c(C)cc(C)[nH]c2=O)cc1 | 6.18
CN(C)C(=O)NC1COC2(CCN(Cc3nccn3C)CC2)C1 (stereo not drawn) | 11.3
O=C(CN1CCC(C(=O)c2cc(F)ccc2F)CC1)NC1CCCC1 | 8.53
CCN1C[C@H]2CCN(C(=O)NC3CCCC3)CC[C@H]2S1(=O)=O | 15.5
CCC1=N[C@@]2(CC[C@@H]3CN(Cc4ccccc4F)C[C@@H]32)C(=O)N1CC | 18.7
CN1CCC(Oc2ccc(NC(=O)c3ccccc3Br)cc2)CC1 | 10.8
Cc1cc(C(=O)NCC2COCc3c(C)nnn3C2)no1 (stereo not drawn) | 7.65
Cc1cnc(CNC(=O)NCc2cccnc2N(C)C)s1 | -5.07
CCCNC(=O)N1CCN(Cc2cc(C)no2)CC1 | 17.5
COc1cccc2c1ccn2CCC(=O)N1CCCC(C(=O)O)C1 (stereo not drawn) | 11.2
Cc1csc(CNC(=O)NCC(O)c2cccc(Cl)c2)n1 (stereo not drawn) | 20.5
Cc1noc(Cl)c1CCC(=O)N1CCN(c2ncccn2)CC1 | 7.02
Cc1ccccc1-c1cncc(C2CCN(C)CC2)n1 | -0.624
Cc1ccc(CN2CCOC3(CCCN(C(=O)c4ccco4)C3)C2)s1 (stereo not drawn) | 17.6
CS(=O)(=O)NCc1nnc2n1CCN(CC1CC1)C2 | 18.6
Cc1ccc(=O)n(CC2(O)CCN(Cc3cnc(C)nc3)CC2)n1 | 11.9
CN(C)S(=O)(=O)N1CCCC1CC(=O)c1cccs1 (stereo not drawn) | -0.862

SMILES | Percent Effect [%]
COc1cc(CNC2CCc3nc(C(C)C)nn3C2)cc2c1OCO2 (stereo not drawn) | -0.592
CCOCC1CN(Cc2ccoc2)Cc2nn(CC3CC3)cc21 (stereo not drawn) | 3.3
O=C(c1cc(COc2ccc3c(c2)OCO3)[nH]n1)N1CCCC1 | 21.7
CCCS(=O)(=O)N1CCC(NC(=O)c2cc(C)c(CC)s2)CC1 | 7.15
CCOC(=O)C1CCN(C(=O)Cn2ccc3cc(Br)ccc32)CC1 | 9.43
CCOc1cc(C)ccc1NC(=O)N(C)Cc1cnn(C)c1 | -2.52
COc1ccc(C(=O)N2CCC(Nc3ccc(C)nn3)CC2)c(F)c1 | 12.7
CC(C)CCc1noc(CN2CCCN(C(=O)c3ccco3)CC2)n1 | 3.68
Cc1noc2nc(C3CCN(Cc4ccncc4)CC3)cc(C(F)F)c12 | -4.99
COCC1CN(Cc2ccc(C)o2)Cc2cn(C)nc21 (stereo not drawn) | 5.13
Cc1cnn(CCNCc2ccccc2Oc2cccnc2)c1 | 23.3
CN(CCCC#N)C1CCCN(Cc2noc(C3CC3)n2)C1 (stereo not drawn) | 12.8
Cc1cc(C)nc(CCNC(=O)[C@H]2CNC[C@@H](C(=O)N3CCCC3)C2)n1 | 5.91
CCOc1cc(C)nc(N2CCN(C(=O)CC)CC2)n1 | -14.4
Cn1ccc(C(=O)N2CCCC(Cc3cccc4ncccc34)C2)n1 (stereo not drawn) | 7.33
CCn1ccnc1CN1CCN(CCOc2ccccc2OC)CC1 | 8.19
O=S(=O)(N(Cc1ccccn1)C1CC1)N1CCCC1c1ccco1 (stereo not drawn) | 0.359
Cn1ncc2c(=O)[nH]c(CN3CCCC3Cc3ccccc3)nc21 (stereo not drawn) | 2.28
CC1CN(CC(=O)Nc2cccnc2)CCN1c1nccs1 (stereo not drawn) | 1.26
